We go through one sequence from publication PMC7862700, “An all-to-all approach to the identification of sequence-specific readers for epigenetic DNA modifications on cytosine”.

For this test, the target named is T1, FLI1 (Homo sapiens, UniProt Q01543 1-452).
T1 sequence: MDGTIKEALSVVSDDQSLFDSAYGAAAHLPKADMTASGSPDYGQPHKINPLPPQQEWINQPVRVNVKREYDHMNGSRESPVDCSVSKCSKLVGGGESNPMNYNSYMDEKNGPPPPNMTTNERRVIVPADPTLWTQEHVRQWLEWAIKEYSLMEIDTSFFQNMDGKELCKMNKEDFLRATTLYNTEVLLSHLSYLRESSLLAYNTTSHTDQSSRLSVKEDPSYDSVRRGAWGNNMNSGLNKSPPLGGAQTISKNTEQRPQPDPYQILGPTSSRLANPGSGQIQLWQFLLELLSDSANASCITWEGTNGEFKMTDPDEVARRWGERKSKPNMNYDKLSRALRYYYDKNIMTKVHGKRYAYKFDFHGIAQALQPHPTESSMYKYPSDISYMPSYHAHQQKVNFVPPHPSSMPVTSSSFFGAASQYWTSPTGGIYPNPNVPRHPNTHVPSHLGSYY
In words: DAPPL (digital affinity profiling via proximity ligation, sequencing); 10 mM Tris-HCl pH 7.5, 50 mM NaCl, 1 mM DTT, 4% glycerol, room temperature, 30 min; GST-TFs on glutathione beads, 16-mer random dsDNA library, 0.1% formaldehyde crosslink after washing; high values mean tight binding. The settings on record: protein: recombinant; tags: N-terminal GST; dsDNA, one strand shown. An outline of the steps: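 Human transcription factors were made in yeast as GST fusions, captured on glutathione beads and barcoded with DNA. With a tag-only sample included, the pool was incubated with 200 nmole of a random double-stranded 16-mer DNA library in Tris/NaCl/DTT/glycerol buffer at room temperature for 30 min, then crosslinked with 0.1% formaldehyde after washing, ligated by proximity, amplified and sequenced. For binding signal, each hexamer's read frequency for a factor is divided by its frequency for the tag-only sample.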

Consider TAAGTC, for which the binding signal was 1 fold enrichment (6-mer frequency, TF over GST control).
